# Compound activity as filed in PubChem.
# HGIII-sPLA2 inh: Blocks human group III sPLA2 activity | Q9NZ20 | QFRET BODIPY PC-A2 liposome hydrolysis, fluorescence | inhibition, % at 12.2 µM | 0.56% of 370,000 active;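 active = inhibition above mean plus 3 SD of compounds lying within the high and low control bounds, cut at about 19% in these data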
# Target sequence (Q9NZ20 whole entry, looked up): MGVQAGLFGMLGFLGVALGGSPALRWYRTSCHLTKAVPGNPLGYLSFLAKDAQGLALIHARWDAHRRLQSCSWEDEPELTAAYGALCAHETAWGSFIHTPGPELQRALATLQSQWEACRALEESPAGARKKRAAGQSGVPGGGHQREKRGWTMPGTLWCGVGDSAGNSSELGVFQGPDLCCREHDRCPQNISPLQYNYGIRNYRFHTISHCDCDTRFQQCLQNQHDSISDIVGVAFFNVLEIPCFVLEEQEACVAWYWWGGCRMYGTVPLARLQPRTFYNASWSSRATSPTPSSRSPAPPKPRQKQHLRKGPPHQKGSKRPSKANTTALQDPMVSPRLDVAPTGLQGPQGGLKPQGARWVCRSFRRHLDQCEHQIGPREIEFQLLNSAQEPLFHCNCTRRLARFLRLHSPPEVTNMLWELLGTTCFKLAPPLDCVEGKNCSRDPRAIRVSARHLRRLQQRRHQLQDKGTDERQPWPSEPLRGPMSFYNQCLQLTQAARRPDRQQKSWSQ
# rCAG binder: binds r(CAG) RNA repeats; r(CAG) RNA repeat, TO-PRO-1 dye displacement fluorescence; inhibition, % at 3 µM; 1.3% of 370,000 active; AID 651821;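 active = inhibition above the plate cutoff, the mean of all test compounds on that plate plus 3 SD, cut at about 35% in these data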;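 note: higher means more dye released from RNA so lower well fluorescence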
# MsrA act: bovine methionine sulfoxide reductase A activation; purified bovine MsrA, absorbance read-out; activation, % at 10.6 µM; 0.3% of 360,000 active; AID 602163; in the data active = activation above about 7.5%
# MsrA inhibitor: inhibits bovine methionine sulfoxide reductase A; purified bovine MsrA, absorbance read-out; inhibition, % at 15.5 µM; 0.75% of 360,000 active; in the data active = inhibition above about 4.5%
# PG9 binder: binds the HIV-1 gp120 antibody PG9; inhibition, % at 6.7 µM; TR-FRET gp120-PG9 antibody binding; 0.43% of 360,000 active; in the data active = inhibition above about 8.5%
# rCAG binder conf: r(CAG) RNA repeat binding, confirmation. shares compounds with rCAG binder. TO-PRO-1 dye displacement fluorescence. inhibition, % at 3 µM. 70% of 4,300 active;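 active = inhibition above a per-plate cutoff, the mean inhibition of sample wells plus 3 SD, cut at about 35% in these data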;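 note: loss of TO-PRO-1 fluorescence as compound displaces dye from 1x1 AA loop RNA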
# dCAG dye counter: DNA CAG dye complex inhibition counter-screen | shares compounds with rCAG binder | 94% of 4,300 active | d(CAG) DNA oligo TO-PRO-1 dye displacement, fluorescence | inhibition, % at 3 µM | AID 652068;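 active = inhibition above its plate's cutoff, the mean test-well inhibition plus 3 SD, cut at about 4.8% in these data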;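 note: hits displace the dye from DNA and so lower well fluorescence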
# DNA CAG DR: counter-screen for rCAG binders: inhibitors of DNA CAG TO-PRO-1 complex; shares compounds with rCAG binder; 20% of 250 active; DNA CAG/GTC duplex TO-PRO-1 dye displacement fluorescence; IC50, µM; in the data active = IC50 below about 10 µM
# A number is an active result; – = inactive; · = no result given. Rows were chosen to be rich in hits. Some 3.2% of all compounds tested hit in one or more screens of this group.
SMILES,HGIII-sPLA2 inh,rCAG binder,MsrA act,MsrA inhibitor,PG9 binder,rCAG binder conf,dCAG dye counter,others
Cc1ccc2oc(C(=O)Nc3ccc(S(=O)(=O)Nc4onc(C)c4C)cc3)c(C)c2c1,–,–,–,–,–,·,·,
COc1ccc(S[C@]2(C(=O)N(C)C)CC(=O)N(S(=O)(=O)c3ccc(F)cc3)[C@@H]2c2ccc(OC)cc2)cc1,–,–,·,·,·,·,·,
Cc1csc(NC(=O)CSc2sc3c(O)cc(=O)[nH]c3c2C#N)n1,–,75,–,–,–,37,14,
O=C(O)c1cc(-c2ccc3ccccc3c2)nc2ccc(F)cc12,–,37,–,–,–,–,–,
CC(NC(=O)CN1c2cccc3cccc(c23)S1(=O)=O)c1ccccc1 (stereo not given),–,–,–,–,–,·,·,
O=C(/C=C/c1ccco1)Nc1cccc(S(=O)(=O)N2CCOCC2)c1,–,–,–,–,–,·,·,
Cn1ccnc1C(=O)c1cc(SCC(=O)NC2CC2)nc2ccccc12,–,–,–,–,–,·,·,
COc1cccc([C@@H]2CC=C(C(=O)O)[C@H](c3ccc(C)cc3)N2S(=O)(=O)c2ccc(C)cc2)c1,–,–,–,–,–,·,·,
N#Cc1c(NC(=O)Cn2cnc3ccccc3c2=O)oc(-c2ccccc2)c1-c1ccccc1,–,43.3,–,–,–,–,13.6,
N#C/C(=C\c1ccc(OCc2ccc(C(=O)O)cc2)cc1)C(=O)NCc1ccccc1,–,41.0,–,–,–,–,5.9,
N#C/C(=N\Nc1ccc(Cl)c(Cl)c1)C(=O)C1CC1,–,52,–,–,–,55,17,
CCCSc1nnc(NC(=O)CSc2nc3[nH]c(=O)cc(O)c3s2)s1,–,37,–,–,–,–,7.8,
CCCCCC(=O)N1C[C@H](O)[C@@H](n2cc(COC(=O)c3ccccc3)nn2)C[C@@H]1c1ccc(Cl)cc1,–,–,–,–,–,·,·,
CCCCCCCCN1C(=O)[C@@H](CC(=O)NCCCC)C[C@@]2(C(=O)OC)C1=C[C@H](COCc1ccccc1)O[C@@H]2C,–,–,·,·,·,·,·,
Cc1cc(C(=O)Nc2ccc(S(=O)(=O)Nc3onc(C)c3C)cc2)c(C)o1,–,–,–,–,–,·,·,
CC1(C(=O)NS(=O)(=O)c2cccc(Cl)c2)CCN1C(=O)c1ccccc1CCc1ccccc1 (stereo not given),–,60.9,–,–,–,59.7,21.7,
Cc1cc(OC(C)C(=O)NC(Cc2c[nH]c3ccc(O)cc23)C(=O)O)c2c(C)c(C)c(=O)oc2c1 (stereo not given),–,–,–,–,–,·,·,
COc1cc(/C=C2\SC(=S)N(NS(=O)(=O)c3ccc(C)cc3)C2=O)cc(OC)c1OC,–,–,–,–,–,·,·,
CC(Oc1ccc2c(c1)oc(=O)c1ccccc12)C(=O)NC(Cc1c[nH]c2ccc(O)cc12)C(=O)O (stereo not given),–,43.0,–,–,–,–,6.1,
O=C(Cn1cc(C(F)(F)F)cc(Cl)c1=O)NCc1ccc(F)cc1,–,–,–,–,–,·,·,
O=C1CS/C(=C\[N+](=O)[O-])N1c1ccc(OC(F)(F)F)cc1,–,49,–,–,–,–,–,
Cc1cc(-c2csc(NC(=O)c3cc4ccccc4o3)n2)c(C)n1C,–,44.2,–,–,–,52.2,25.4,
Cc1ccc(C(=O)N(C)[C@H]2C[C@H]3c4[nH]c5c(-c6ccc7c(c6)OCO7)cccc5c4CCN3C[C@H]2[C@H](C)O)cc1,–,–,·,·,·,·,·,
CCn1ncc([N+](=O)[O-])c1C(=O)Nc1nc2cccc(C)c2s1,–,–,–,–,–,·,·,
O=C(O)c1cc(-c2cccc3ccccc23)nc2ccccc12,–,–,–,–,–,·,·,
SMILES,HGIII-sPLA2 inh,rCAG binder,MsrA act,MsrA inhibitor,PG9 binder,rCAG binder conf,dCAG dye counter,others
O=C(Nc1ccc(Br)cc1)OCCN1CCCC12CCC(c1ccccc1)CC2 (stereo not given),–,·,·,·,·,·,·,
O=C1c2ccccc2C(O)(c2ccccc2)N1c1ccc([N+](=O)[O-])cc1Cl (stereo not given),–,40,–,–,–,40,10,
CCc1ccc(NC(=O)c2ccc3c(c2)C(=O)N(Cc2ccco2)C3=O)cc1,–,35,–,–,–,–,14,
Cc1ccc(C)c(NC(=O)Cn2nc(C)c3ccccc3c2=O)c1,–,–,–,–,–,·,·,
CC1(C(=O)NS(=O)(=O)c2cccc(C#N)c2)CCN1C(=O)c1ccccc1CCc1ccccc1 (stereo not given),–,45.8,–,–,–,38.9,9.5,
C/C=C/COC(=O)c1[nH]c2c(c1C)C(=O)CC(c1ccco1)C2 (stereo not given),–,38.0,–,–,–,–,9.4,
COc1cccc(N2CCN(CC(=O)NCc3c(F)cccc3F)CC2)c1,–,–,·,·,·,·,·,
CCN(CC)S(=O)(=O)c1ccc(NC(=O)c2ccc(Sc3nncn3C)c([N+](=O)[O-])c2)cc1,–,36,–,–,–,–,5.8,
CCOc1ccc(-n2c(C)cc(/C=C3/C(=N)N4C(=NC3=O)SN=C4S(C)(=O)=O)c2C)cc1,–,–,–,–,–,·,·,
Cc1ccc2c(c1)c1ccc3c(c1n2C)C(=O)C=CC3=O,–,50.8,–,–,–,–,9.6,
COc1ccc2[nH]c3c(c2c1)CCN[C@]31C(=O)N(C)c2ccc(Br)cc21,–,–,·,·,·,·,·,
CC(C)c1ccc(/C=N/n2c(-c3ccccc3)n[nH]c2=S)cc1,–,38.9,–,–,–,46.4,13.2,
COc1cccc([C@@H]2CC=C(C(=O)O)[C@H](c3ccccc3F)N2S(=O)(=O)c2ccc(C)cc2)c1,–,41,–,–,–,37,9.0,
CCc1ccc(NC(=O)CSc2nc3cc(C(=O)OC)ccc3c(=O)n2Cc2ccco2)cc1,–,–,–,–,–,·,·,
CCOC(=O)c1c(NC(C)=O)sc2c(O)cccc12,–,–,–,–,–,·,·,
O=C(c1cccc(Oc2ccccc2)c1)N1CCC(Oc2cccnc2)CC1,–,–,·,·,·,·,·,
CC(=O)N/C(=C\c1ccccc1)C(=O)OC(C)C(=O)NCc1ccccc1 (stereo not given),–,–,–,–,–,·,·,
Cc1cccc(-n2c(C)cc(C=C(C#N)C#N)c2C)c1,–,–,–,–,–,·,·,
CC1(C)CCC(=O)N(c2ccc(OC(F)(F)F)cc2)C1=O,–,–,–,–,–,·,·,
O=C(O)CN1C(=O)/C(=C\c2ccccc2OCc2ccccc2)SC1=S,–,72.6,–,–,–,73.4,33.2,DNA CAG DR=–
